# Test results reported in ChEMBL document CHEMBL3433997, “St. Jude Leishmania screening dataset” (2016).
# What was measured:
# Format in all cases: functional
# [1] = molecular target: Solute carrier family 2, facilitated glucose transporter member 1 (Homo sapiens) (UniProt P11166); assay: ST_JUDE_LEISH: Cytotoxicity at 2uM final concentration against transgenic Leishmania Mexicana promastigotes LmGLUT1 that are glucose transport deficient and complemented with the human glucose transporter GLUT1. Activity is measured by DNA content using SYBR green in vitro
# [2] = molecular target: Hexose transporter 1 (Plasmodium falciparum) (UniProt O97467); assay: ST_JUDE_LEISH: Cytotoxicity at 2uM final concentration against transgenic Leishmania Mexicana promastigotes LmPfHT that are glucose transport deficient and complemented with the Plasmodium falciparum hexose transporter. Activity is measured by DNA content using SYBR green in vitro
# [3] = molecular target: Glucose transporter (Leishmania mexicana) (UniProt O61059); assay: ST_JUDE_LEISH: Cytotoxicity at 2uM final concentration against transgenic Leishmania Mexicana promastigotes LmGT2 that are glucose transport deficient and complemented with the L. Mexicana glucose transporter 2. Activity is measured by DNA content using SYBR green in vitro
# Chain of Solute carrier family 2, facilitated glucose transporter member 1 (Homo sapiens) (P11166 whole entry): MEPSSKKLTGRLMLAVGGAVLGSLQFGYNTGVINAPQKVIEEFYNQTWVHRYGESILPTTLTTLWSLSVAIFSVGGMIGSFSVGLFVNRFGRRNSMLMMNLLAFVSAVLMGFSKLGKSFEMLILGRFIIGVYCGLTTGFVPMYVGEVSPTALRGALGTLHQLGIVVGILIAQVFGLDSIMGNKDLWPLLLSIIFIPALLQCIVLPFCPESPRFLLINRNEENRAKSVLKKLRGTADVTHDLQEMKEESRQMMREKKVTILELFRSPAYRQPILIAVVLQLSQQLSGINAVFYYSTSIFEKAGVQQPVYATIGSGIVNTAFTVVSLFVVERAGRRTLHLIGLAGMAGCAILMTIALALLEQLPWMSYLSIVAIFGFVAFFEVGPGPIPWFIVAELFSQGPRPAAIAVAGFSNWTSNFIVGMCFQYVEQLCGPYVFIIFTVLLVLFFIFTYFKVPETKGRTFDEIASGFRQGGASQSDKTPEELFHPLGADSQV
SMILES,inhibition [1] [%],inhibition [2] [%],inhibition [3] [%]
COc1cc(Nc2nc(N)n(C(=O)c3ccc4c(c3)OCO4)n2)cc(OC)c1OC,15.3,9.11,0.33
O=C(Nc1cccc(CN2CCCN(Cc3ccsc3)CC2)c1)c1ccc(Cl)c(Cl)c1,4.04,2.57,-2.87
CCN(CC)/C(=N/C(=N)Nc1ccc(Cl)c(Cl)c1)NCCCCCCN/C(=N\C(=N)Nc1ccc(Cl)c(Cl)c1)N(CC)CC,1.15,-1.65,-1.49
Cc1ccc(CNC(=O)[C@H](Cc2ccccc2)Nc2cc(C)nc(Nc3ccccc3)n2)cc1,7.2,6.84,4.59
S=C(NCCc1ccccc1)Nc1ccc2ncsc2c1,-0.85,1.14,-0.73
CCN(CCCN1CCCCC1)c1cc(C)nc(Nc2ccc(C(F)(F)F)cc2)n1,3.6,3.63,3.9
Cc1cc(Nc2c(C(N)=O)cnc3cc(-c4ccoc4)ccc23)ccc1N1CCN(C)CC1,-1.39,-0.31,-0.69
CCn1ncc2c(N3CCCC3=O)cc(C(=O)N[C@@H](Cc3ccccc3)[C@H](O)CNC(C)(C)c3cccc(C(F)(F)F)c3)cc21,-0.71,0.84,5.42
Cc1ccccc1C1CCN(C2CCC(NC(=O)/C=C/c3cc(F)ccc3F)CC2)CC1 (stereo unspecified),1.51,2.73,3.64
CCNc1cc(C(=O)N[C@@H](Cc2ccccc2)[C@H](O)CNC(C)(C)c2cccc(OC)c2)cc(N2CCCC2=O)c1,0.14,1.76,-0.62
O=C(/C=C/c1ccc(Cl)c(Cl)c1)NCCCCCN1CCC(CCNC(=O)/C=C/c2cc(C(F)(F)F)ccc2F)CC1,-4.09,-2.42,2.28
Cc1c(-c2cccc(CNCCc3ccc(Cl)cc3)c2)cnc(N)c1C,-3.87,-2.81,-1.41
CCc1cn2c3c(cc(C(=O)N[C@@H](Cc4ccccc4)[C@H](O)CNC(C)C)cc13)N(C)S(=O)(=O)C2,-2.02,-1.87,0.06
COc1ccc(CCn2c(=N)c(C(=O)NC3CCCC3)cc3c(=O)n4ccccc4nc32)cc1,7.26,9.43,5.98
COc1ccc(CCn2c(=N)c(C(=O)NCc3ccccc3)cc3c(=O)n4cccc(C)c4nc32)cc1,12.7,13.6,7.48
O=C(Nc1cccc(-c2cccc(-c3nc4ccccc4[nH]3)c2)c1)c1ccoc1,7.02,5.63,3.82

SMILES,inhibition [1] [%],inhibition [2] [%],inhibition [3] [%]
CC[C@H](C)CNC(=O)c1cccc(-c2ccc(CN3CCC(N4CCCC4)CC3)cc2)n1,2.3,0.54,1.28
CCN(CC)C(=O)C1CCN(C(C(=O)N2CCN(CC(=O)N3CCCC3)CC2)c2cc3ccccc3o2)CC1 (stereo unspecified),2.21,0.62,1.61
COc1ccc(CCNCCCCCCNCCc2ccccc2Cl)cc1OC,1.25,0.29,1.91
COc1ccc(NC(=O)NC2CCN(c3ccnc4ccccc34)C2)cc1 (stereo unspecified),0.52,0.7,2.29
C=CCc1cccc(CN2CCC(c3cc(O)nc(-c4ccccn4)n3)CC2)c1O,8.38,10.4,0.24
CCOC(=O)c1ccc(-c2cnc(N)c(-c3nc4cccc(C)c4[nH]3)c2)cc1,6.18,6.96,4.47
Cc1cc(N[C@@H](Cc2ccccc2)C(=O)NCCOc2ccccc2)nc(NCCc2cccs2)n1,8.11,7.52,6.47
CC(=O)Nc1ccc2[nH]cc(C3CCN(CC4CCN(C(=O)/C=C/c5ccc(Cl)c(Cl)c5)CC4)CC3)c2n1,3.09,0.87,-1.1
CC(=O)Nc1cccc(C(=O)Nc2nc3ccc(-c4cc(=O)[nH]c(Nc5ccccc5Cl)n4)cc3[nH]2)c1,4.21,2.23,5.36
O=C(/C=C/c1ccc(Cl)c(Cl)c1)NCCCCCN1CCC(c2n[nH]c(-c3ccccc3)c2Br)CC1,1.29,-2.38,0.22
O=C(/C=C/c1ccc(Cl)c(Cl)c1)NCCCCCN1CCCN(C(=O)Nc2ccc(OC(F)F)cc2)CC1,3.05,1.15,0.91
CNCc1ccc(-c2ccc3ccnc(N)c3c2)cc1,2.47,5.56,3.23
Cc1ccc(-c2cc3nc4c(c(NCCCn5ccnc5)n3n2)CCC4)cc1,2.77,1.6,0.92
CCCCCCN1CCCN(Cc2ccc(C(=O)Nc3ccc(C(C)(C)C)cc3)cc2)CC1,4.82,1.84,5.5
Cc1cc2c3c(N)nc(N)nc3ccc2n1C(C)C,75.6,79.8,67.2
Cc1ccc(NC(=O)N2CCC(n3c(-c4ccccc4)nc4cccnc43)CC2)cc1F,6.53,7.11,5.43
